{"source": "patent US20210230599", "about": "“STEM-LOOP COMPOSITIONS AND METHODS FOR INHIBITING INTERLEUKIN-8” (VITRISA THERAPEUTICS, INC., published 2021)"}
{"target": "Interleukin-8 (IL8, CXCL8), C-terminal His-tagged (Homo sapiens, UniProt P10145 SEQ:1-72)", "experiment": "competition; competition TR-FRET; Aptamer 116 variant", "details": "tags: C-terminal His (Sino Biological); stem-loop; ssRNA; 2'-F G except 2'-OMe G at X (CGGU-GGGA-AACGU-GAGAU-GGXUU-GCCG); 2'-OMe A,C,U; 5' C6NH2; 3' idT", "text": "(§1) 2′OMe modifications may impart higher duplex stability, increased metabolic stability in serum and vitreous, and may have greater coupling efficiency during synthesis compared to 2′F-containing nucleotides. The use of these nucleotides may also avoid the potential loss of the 2′F group during production, which can happen during deprotection steps and exposure to heat. To probe the effect of 2′F-G to 2′OMe-G substitution on target binding, variants of Aptamer 116 and 212 were synthesized where 2′F-G was selectively substituted with 2′OMe-G (Table 49) and assayed for activity by competition TR-FRET using ALEXA FLUOR® 647-labeled parent Aptamer 212. 2′OMe-G replacements were well tolerated in all positions of stem S1 (Aptamers 242-248)."}
{"sequence": "CGGUGGGAAACGUGAGAUGGGUUGCCG [listing 1 of 4 here]", "binding signal": "> 10 fold worse than Aptamer 212"}
{"target": "Interleukin-8 (IL8, CXCL8), C-terminal His-tagged (Homo sapiens, UniProt P10145 SEQ:1-72)", "experiment": "competition; competition TR-FRET; Aptamer 116 variant", "details": "tags: C-terminal His (Sino Biological); stem-loop; ssRNA; 2'-F G except 2'-OMe G at X (CGGU-GGGA-AACGU-GAGAU-GXGUU-GCCG); 2'-OMe A,C,U; 5' C6NH2; 3' idT", "text": "as §1"}
{"sequence": "CGGUGGGAAACGUGAGAUGGGUUGCCG [listing 2 of 4 here]", "binding signal": "> 10 fold worse than Aptamer 212"}
{"target": "Interleukin-8 (IL8, CXCL8), C-terminal His-tagged (Homo sapiens, UniProt P10145 SEQ:1-72)", "experiment": "competition; competition TR-FRET; Aptamer 116 variant", "details": "tags: C-terminal His (Sino Biological); stem-loop; ssRNA; 2'-F G except 2'-OMe G at X (CGGU-GGGA-AACGU-GAGAU-XGGUU-GCCG); 2'-OMe A,C,U; 5' C6NH2; 3' idT", "text": "as §1"}
{"sequence": "CGGUGGGAAACGUGAGAUGGGUUGCCG [listing 3 of 4 here]", "binding signal": "> 10 fold worse than Aptamer 212"}
{"target": "Interleukin-8 (IL8, CXCL8), C-terminal His-tagged (Homo sapiens, UniProt P10145 SEQ:1-72)", "experiment": "competition; competition TR-FRET; Aptamer 116 variant", "details": "tags: C-terminal His (Sino Biological); stem-loop; ssRNA; 2'-F G except 2'-OMe G at X (CGGU-GGGA-AACXU-GAGAU-GGGUU-GCCG); 2'-OMe A,C,U; 5' C6NH2; 3' idT", "text": "as §1"}
{"sequence": "CGGUGGGAAACGUGAGAUGGGUUGCCG [listing 4 of 4 here]", "binding signal": "> 10 fold worse than Aptamer 212"}
